# Calls of active or inactive are those of the source.
# Tests used:
# [1] = optical density shifts of acrAB sulA E. coli – strain DRC41, OD650, 48 h, E. coli filamentation inducer project, primary screen (AID 1152); conditions: higher = more signal, called active from +8 up or from −8 down;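 note: E. coli MC1000 strain DRC41 lacking acrAB efflux pump and sulA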
# [2] = probe aLefty1 binding on compound microarray – biochemical, small-molecule microarray, 635/667 nm fluorescence, primary screen (AID 1153); conditions: higher = more signal;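 note: score merges spot fluorescence with signal-to-noise ratio from the scanned slide images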
# [3] = plasmodial surface anion channel blockers, osmotic lysis – cell-based, P. falciparum Indochina, OD700, 1 h, primary screen (AID 1154); conditions: P. falciparum Indochina infected RBC osmotic lysis, higher = more signal, called active from +8 up or from −8 down
# [4] = plasmodial surface anion channel blockers, osmotic lysis – cell-based, P. falciparum Indochina, OD700, 2 h, primary screen (AID 1155);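 note: lysis reports solute entry through the parasite surface anion channel PSAC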; conditions: P. falciparum Indochina infected erythrocytes, higher = more signal, called active from +8 up or from −8 down
# [5] = changes in parasitized red cell lysis, either direction – P. falciparum Indochina, OD700, 3 h, PSAC antagonist project, primary screen (AID 1156); conditions: P. falciparum-infected erythrocytes, osmotic lysis, higher = more signal, called active from +8 up or from −8 down
# [6] = plasmodial surface anion channel blockers, osmotic lysis – cell-based, P. falciparum Indochina, OD700, 18 h, primary screen (AID 1157); conditions: P. falciparum Indochina infected erythrocytes, osmotic lysis OD700, 18 h; higher = more signal, called active from +8 up or from −8 down
# [7] = S6 kinase pathway phospho-S6 level changes – cell-based, A549, cytoblot, luminescence, serum-stimulated, primary screen (AID 1158); conditions: 5 h, higher = more signal;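 note: serum-stimulated A549 lung adenocarcinoma cells; signal is phosphorylated S6 detected by cytoblot immunostaining with HRP secondary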
# [8] = target: NADPH oxidase 2 (Homo sapiens) (UniProt P04839); assay: compounds shifting NOX2 Amplex Red fluorescence – cell-based, HEK293-NOX2, PMA-stimulated, NOX inhibitor project, primary screen (AID 1159); conditions: 45 min, higher = more signal, called active from +8 up or from −8 down; note: test concentration not given here
# Sequence of NADPH oxidase 2 (Homo sapiens) (P04839 whole entry, looked up): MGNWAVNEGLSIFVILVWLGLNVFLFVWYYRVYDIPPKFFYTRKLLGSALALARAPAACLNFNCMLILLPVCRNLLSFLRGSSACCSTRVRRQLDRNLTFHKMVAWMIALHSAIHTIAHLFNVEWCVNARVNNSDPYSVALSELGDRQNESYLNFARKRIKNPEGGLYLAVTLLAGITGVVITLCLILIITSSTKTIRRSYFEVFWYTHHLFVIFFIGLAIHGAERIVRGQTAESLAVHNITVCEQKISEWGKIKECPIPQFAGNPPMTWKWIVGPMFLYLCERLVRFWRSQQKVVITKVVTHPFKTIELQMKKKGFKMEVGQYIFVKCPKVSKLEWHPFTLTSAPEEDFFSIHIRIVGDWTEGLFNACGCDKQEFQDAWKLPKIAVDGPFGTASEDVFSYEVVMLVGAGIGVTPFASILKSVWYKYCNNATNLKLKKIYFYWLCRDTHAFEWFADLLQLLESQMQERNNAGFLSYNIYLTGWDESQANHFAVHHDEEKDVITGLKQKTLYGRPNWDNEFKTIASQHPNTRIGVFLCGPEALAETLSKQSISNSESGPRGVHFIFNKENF
# [9] = target: NADPH oxidase 4 (Homo sapiens) (UniProt Q9NPH5); assay: compounds shifting NOX4 Amplex Red fluorescence – cell-based, HEK293-NOX4, tetracycline-induced, NOX inhibitor project, primary screen (AID 1160); conditions: HEK293-NOX4, Amplex Red H2O2 fluorescence, 45 min; higher = more signal, called active from +8 up or from −8 down
# Sequence of NADPH oxidase 4 (Homo sapiens) (Q9NPH5 whole entry, looked up): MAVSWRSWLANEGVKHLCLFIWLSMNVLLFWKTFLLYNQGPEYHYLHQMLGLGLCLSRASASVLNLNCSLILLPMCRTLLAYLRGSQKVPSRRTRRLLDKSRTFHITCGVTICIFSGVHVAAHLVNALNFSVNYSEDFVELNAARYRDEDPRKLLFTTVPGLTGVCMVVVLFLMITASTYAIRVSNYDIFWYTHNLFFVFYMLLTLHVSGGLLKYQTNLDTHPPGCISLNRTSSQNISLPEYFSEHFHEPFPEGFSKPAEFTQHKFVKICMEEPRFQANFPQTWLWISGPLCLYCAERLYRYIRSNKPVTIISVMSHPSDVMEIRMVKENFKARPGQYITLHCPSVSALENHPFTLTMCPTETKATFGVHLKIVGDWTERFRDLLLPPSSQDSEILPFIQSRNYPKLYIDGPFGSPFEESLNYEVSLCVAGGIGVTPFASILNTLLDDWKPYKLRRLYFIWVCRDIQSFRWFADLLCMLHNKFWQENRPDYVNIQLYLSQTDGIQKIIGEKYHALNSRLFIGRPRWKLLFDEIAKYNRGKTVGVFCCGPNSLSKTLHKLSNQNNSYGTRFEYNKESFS
# [10] = target: NADPH oxidase 5 (Homo sapiens) (UniProt Q96PH1); assay: compounds shifting NOX5 Amplex Red fluorescence – cell-based, HEK293-NOX5, NOX inhibitor project, primary screen (AID 1161); conditions: HEK293-NOX5, ionomycin, 45 min, higher = more signal
# Sequence of NADPH oxidase 5 (Homo sapiens) (Q96PH1 whole entry, looked up): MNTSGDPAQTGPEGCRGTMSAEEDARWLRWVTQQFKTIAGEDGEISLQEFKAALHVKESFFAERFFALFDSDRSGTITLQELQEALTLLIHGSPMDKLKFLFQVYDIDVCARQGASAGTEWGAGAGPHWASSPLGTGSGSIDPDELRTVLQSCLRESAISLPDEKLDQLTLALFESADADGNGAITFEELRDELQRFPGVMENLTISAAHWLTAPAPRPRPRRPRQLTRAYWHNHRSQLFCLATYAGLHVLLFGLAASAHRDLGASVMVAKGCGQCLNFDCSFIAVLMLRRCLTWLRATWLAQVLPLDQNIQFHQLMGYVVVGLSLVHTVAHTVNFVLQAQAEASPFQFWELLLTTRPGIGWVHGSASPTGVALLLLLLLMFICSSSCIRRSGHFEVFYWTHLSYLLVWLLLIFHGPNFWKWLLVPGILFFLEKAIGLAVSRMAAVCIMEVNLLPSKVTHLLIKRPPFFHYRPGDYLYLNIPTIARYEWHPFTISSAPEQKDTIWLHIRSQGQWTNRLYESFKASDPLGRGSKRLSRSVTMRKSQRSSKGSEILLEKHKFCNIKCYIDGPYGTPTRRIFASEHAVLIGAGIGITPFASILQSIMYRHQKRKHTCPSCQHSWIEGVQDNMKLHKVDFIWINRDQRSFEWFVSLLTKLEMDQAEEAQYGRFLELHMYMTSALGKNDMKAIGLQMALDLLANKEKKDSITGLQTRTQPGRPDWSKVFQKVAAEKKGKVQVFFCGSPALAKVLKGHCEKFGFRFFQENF
# [11] = compound effects on lung adenocarcinoma cell viability – A549, calcein-AM fluorescence, 48 h, basal, profiling panel (AID 1162); conditions: higher = more signal; note: test concentration not given here
# [12] = compound effects on differentiated 3T3-L1 adipocyte viability – cell-based, 3T3-L1 adipocytes, calcein-AM fluorescence, 48 h, basal, profiling panel (AID 1163); conditions: 3T3-L1 adipocytes viability, higher = more signal; note: test concentration not given here
# [13] = compound effects on hepatocellular carcinoma cell viability – HepG2, calcein-AM fluorescence, 48 h, basal, profiling panel (AID 1164); conditions: higher = more signal; note: test concentration not given here
# [14] = compound effects on multiple myeloma cell viability – MM1S, calcein-AM fluorescence, 48 h, basal, profiling panel (AID 1165); conditions: higher = more signal; note: test concentration not given here
# [15] = calcein-AM signal in unstimulated myeloma cells – cell-based, calcein-AM fluorescence, 48 h, PK04 Diversity Set, profiling panel (AID 1166); conditions: RPMI8226 myeloma viability, higher = more signal;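 note: cells grown under basal conditions without added stimulus; test concentration not given here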
# [16] = JC-1 mitochondrial signal, unstimulated HepG2 cells – cell-based, JC-1 fluorescence, 24 h, 100 nL compound, profiling panel (AID 1167); conditions: HepG2 mitochondrial potential, higher = more signal; note: test concentration not given here
# [17] = JC-1 mitochondrial signal, unstimulated adipocytes – cell-based, JC-1 fluorescence, 3T3-L1 adipocytes, 24 h, 100 nL compound, profiling panel (AID 1168); conditions: JC-1 mitochondrial fluorescence, higher = more signal, called active from +8 up or from −8 down; note: test concentration not given here
# [18] = JC-1 mitochondrial signal, unstimulated myeloma cells – cell-based, JC-1 fluorescence, RPMI8226, 24 h, 100 nL compound, profiling panel (AID 1169); conditions: JC-1 mitochondrial potential fluorescence, higher = more signal; note: test concentration not given here
# [19] = JC-1 mitochondrial signal, unstimulated MM1S myeloma – cell-based, JC-1 fluorescence, 24 h, 100 nL compound, profiling panel (AID 1170); conditions: MM1S mitochondrial potential, higher = more signal; note: test concentration not given here
# [20] = resazurin metabolic signal in A549 cells – cell-based, resazurin fluorescence, 24 h, PK04 Diversity Set, profiling panel (AID 1171); conditions: A549 viability, higher = more signal, called active from +8 up or from −8 down; note: test concentration not given here
Compound,z-score [1],composite z-score [2],z-score [3],z-score [4],z-score [5],z-score [6],z-score [7],z-score [8],z-score [9],z-score [10],z-score [11],z-score [12],z-score [13],z-score [14],z-score [15],z-score [16],z-score [17],z-score [18],z-score [19],z-score [20]
CN1C(=O)C2C=CC(C(O)c3ccc(I)cc3)N(Nc3ccccc3)C2C1=O (stereo not given),-1.97 (inactive),0.195,1.9 (inactive),1.27 (inactive),1.04 (inactive),1.12 (inactive),-0.919,-0.874 (inactive),-5.01 (inactive),-4.14,-0.596,-0.0039,-0.268,-0.521,-0.0284,-1.07,-1.09 (inactive),-0.177,0.0807,-0.962 (inactive)
CC(C)C[C@@H]1NC(=O)[C@@H]2C[C@H](C(=O)NCCCCCC[N+](C)(C)C)[C@H](c3cccc(OCCO)c3)N2C1=O,-0.407 (inactive),0.22,6.26 (inactive),1.35 (inactive),-0.953 (inactive),0.376 (inactive),-0.797,2.3 (inactive),1.31 (inactive),2.51,-0.895,0.137,-1.16,-0.131,-0.585,-1.48,0.229 (inactive),0.108,0.0386,-0.483 (inactive)
C[C@@H]1ON(c2ccc(I)cc2)[C@H](c2ccc(OC(=O)OC(C)(C)C)cc2)[C@H]1C(=O)N1C(=O)OC[C@H]1Cc1ccccc1,2.67 (inactive),-0.191,0.789 (inactive),-0.474 (inactive),0.546 (inactive),-1.73 (inactive),1.5,-5.57 (inactive),0.237 (inactive),1.39,0.0132,1.06,1.61,-0.234,0.351,0.144,0.498 (inactive),-0.366,-1.81,1.33 (inactive)
CC(C)C(=C=CC[C@@H](O)c1cccc(OCCO)c1)C[C@@H](O)c1ccccn1,0.599 (inactive),0.0502,8.55 (active),0.809 (inactive),0.489 (inactive),0.527 (inactive),0.0722,-1.37 (inactive),-0.666 (inactive),-1.45,-0.171,-0.142,-0.295,-0.0369,0.128,-0.0286,-0.425 (inactive),-0.387,-0.753,1.22 (inactive)
COCC1C2CC[C@H]3C(OCc4ccc(OC)cc4)OC[C@]4(C)[C@H]3C2=C(CN4C(=O)OC(C)(C)C)[C@H](C)C1COC (stereo not given in full),-1.23 (inactive),-0.302,3.68 (inactive),-0.556 (inactive),0.308 (inactive),-2.05 (inactive),2.25,-1.53 (inactive),-1.89 (inactive),-2.99,-0.226,0.335,0.919,-2.64,-4.48,5.54,-0.664 (inactive),-0.205,-1.22,-0.0834 (inactive)
COCCOC(=O)N1C(=O)[C@@]2(c3cc(C#Cc4ccc(OC)cc4)ccc31)[C@H](c1ccc(OCCO)cc1)N1[C@H](c3ccccc3)[C@H](c3ccccc3)OC(=O)[C@H]1[C@@H]2C(=O)Nc1nc2ccccc2s1,0.905 (inactive),0.101,4.12 (inactive),2.5 (inactive),-0.16 (inactive),2.13 (inactive),0.0972,1.29 (inactive),0.402 (inactive),0.944,-0.922,0.829,-1.26,-0.569,-1.26,-2.86,3.99 (inactive),-0.735,-1.13,-0.285 (inactive)
CCCCC(=C=CC[C@H](O)c1ccc(OCCO)cc1)C[C@H](O)c1cc(Cl)cc(Cl)c1O,-0.118 (inactive),0.13,21.2 (active),5.19 (inactive),1.56 (inactive),1.73 (inactive),-0.476,0.51 (inactive),-0.667 (inactive),-1.49,-0.217,-0.185,-0.197,-3.34,-2.76,-2.43,-0.368 (inactive),-0.773,-0.349,1.17 (inactive)
COc1ccc([Si](C)(C)[C@@H]2[C@@H](CCn3cc([C@H](O)c4ccccc4)nn3)O[C@]3(C(=O)N(c4ccccc4)c4ccccc43)[C@H]2C)cc1,0.424 (inactive),-0.348,3.15 (inactive),-1.51 (inactive),3.03 (inactive),-1.63 (inactive),0.751,-0.0239 (inactive),0.276 (inactive),0.506,-0.985,1.98,-2.22,-1.18,-3.91,1.63,0.177 (inactive),-0.973,-0.681,-2.3 (inactive)
CN1C(=O)C2C=CC(C(O)c3ccc(F)cc3)N(NC(=O)OC(C)(C)C)C2C1=O (stereo not given),-1.73 (inactive),0.101,-0.468 (inactive),0.477 (inactive),0.008 (inactive),0.901 (inactive),-1.28,-0.46 (inactive),-0.56 (inactive),-0.481,-0.834,-0.528,0.0643,-2.82,-0.0542,-0.8,-0.517 (inactive),0.247,1.3,-1.18 (inactive)
COCCOC(=O)N1C(=O)[C@@]2(c3cc(C#CCC(C(=O)OC)C(=O)OC)ccc31)[C@H](C(=O)NC[C@H](O)c1ccccc1)[C@H]1C(=O)O[C@H](c3ccccc3)[C@H](c3ccccc3)N1[C@@H]2c1ccc(OCCO)cc1,0.0789 (inactive),-0.118,7.02 (inactive),2.02 (inactive),0.53 (inactive),1.12 (inactive),-0.273,1.41 (inactive),0.805 (inactive),0.938,-0.248,0.951,0.583,0.152,-1.87,-0.684,0.407 (inactive),-0.854,-0.724,-0.873 (inactive)
Cc1ccc(N2C(=O)c3ccccc3[C@](C)(C(=O)NCc3ccccc3)[C@@H]2c2ccc(CO)cc2)nc1,0.465 (inactive),0.205,2.01 (inactive),0.161 (inactive),0.385 (inactive),0.305 (inactive),0.389,0.37 (inactive),-1.75 (inactive),-0.583,0.868,0.483,0.197,-0.169,-1.46,0.191,-0.834 (inactive),-0.494,1.46,-0.0526 (inactive)
CCOC(=O)C1=CCC(c2ccccc2)N(S(=O)(=O)c2ccc([N+](=O)[O-])cc2)C1 (stereo not given),-0.72 (inactive),0.0451,2.62 (inactive),0.987 (inactive),1.4 (inactive),0.46 (inactive),-0.412,0.528 (inactive),-0.114 (inactive),-0.023,-0.482,-1.19,-1.07,-0.259,0.0811,-1.73,-0.483 (inactive),0.602,-1.37,0.217 (inactive)
CN1C(=O)C2C(C1=O)C1C=C(CCCO)C2C(C2CC2)N1Cc1cc2c(cc1Br)OCO2 (stereo not given),-0.541 (inactive),0.0041,3.48 (inactive),0.68 (inactive),0.3 (inactive),0.307 (inactive),-0.188,-0.84 (inactive),-0.389 (inactive),-0.349,-0.487,0.337,-0.717,-0.172,-0.909,0.435,-0.527 (inactive),0.87,0.859,-0.477 (inactive)
CN(C)C(=O)[C@@]1(CCC(=O)OC(C)(C)C)N=C(c2ccc(OCCCO)cc2)O[C@H]1c1ccccc1CN=[N+]=[N-],0.476 (inactive),0.121,14.6 (active),1.39 (inactive),0.668 (inactive),0.447 (inactive),-0.25,-1.73 (inactive),-0.111 (inactive),-0.901,-0.286,-0.607,0.423,-0.124,-0.389,0.628,-0.682 (inactive),-1.18,-0.496,1.19 (inactive)
CCN(CC)c1ccc(N2CC=CC34O[C@@H]5C=CCCOC(=O)C5[C@H]3C(=O)N(CCO)[C@@H]4C2=O)cc1 (stereo not given in full),0.286 (inactive),-0.155,1.03 (inactive),0.537 (inactive),0.836 (inactive),0.159 (inactive),-0.616,0.697 (inactive),-0.513 (inactive),1.11,-0.126,1.11,-0.618,0.766,-0.073,-0.178,0.0903 (inactive),0.277,0.639,-0.0198 (inactive)
COC(=O)[C@@]1(Cc2ccc(OC)cc2)[C@H]2c3cc(C(=O)N4CCCC4)n(Cc4ccc(OC(F)(F)F)cc4)c3C[C@H]2CN1C(=O)c1ccccc1,-1.32 (inactive),0.029,2.24 (inactive),0.453 (inactive),-0.0152 (inactive),1.06 (inactive),-0.174,1.11 (inactive),1.56 (inactive),2.4,-0.77,-0.25,-0.871,-0.889,-2.45,0.225,-0.621 (inactive),-0.638,-1.58,-0.995 (inactive)
CCOC(=O)C=Cc1cc(F)ccc1O,-1.38 (inactive),0.0355,16.6 (active),-0.347 (inactive),0.782 (inactive),-1.23 (inactive),0.684,-4.77 (inactive),-3.25 (inactive),-4.14,-1.13,0.749,-0.714,-0.633,-1.39,-1.19,-0.966 (inactive),0.287,-0.0774,0.0142 (inactive)
CC(C)CNC(=O)[C@@]1(c2ccc([N+](=O)[O-])cc2)CC(=O)N(C2CCCCC2)[C@@H]1c1ccc(CO)cc1,0.706 (inactive),0.164,0.879 (inactive),-0.189 (inactive),0.0352 (inactive),-0.013 (inactive),0.358,0.382 (inactive),0.581 (inactive),0.668,-0.0452,0.389,-0.004,-0.41,0.542,0.634,-0.6 (inactive),-0.426,0.771,0.436 (inactive)
